Counter-ions that a name gives are not always drawn. ± gives the standard deviation of the averaged measurements.
Key:
Test in all cases: growth (OD600 after 10 h); higher = more growth (less inhibition)
[1] = tested on: E. coli TESEC Alr+ wild-type control; details: compound 0.1 mM; raw OD600 reference: median of DMSO wells 0.241, cell-free background 0.041
Protocol: (§1)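 TESEC Mtb Alr E. coli, or the Alr+ wild-type control, in 384-well plates with Prestwick library compounds at 0.1 mM and 1% DMSO, across arabinose induction levels of 1E3 to 1E7 nM. Growth is read as OD600 after 10 h at 37 °C in triplicate biological replicates.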

E. coli TESEC Mtb Alr [2] = details: compound 0.1 mM
Protocol: as §1

E. coli TESEC Mtb Asd = details: compound 0.1 mM
Protocol: (§2)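 TESEC E. coli strains in which the native enzyme is deleted and replaced by arabinose-inducible Mtb Asd, DapB, CysH or TrpD, each grown in its selective medium. Strains were screened against the Prestwick library at 0.1 mM and 1% DMSO in 384-well format at low and high arabinose induction. Growth is read as OD600 after 10 h in triplicate.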

E. coli TESEC Mtb DapB = details: compound 0.1 mM
Protocol: as §2

[3] = tested on: E. coli TESEC Alr+ wild-type control; details: compound 0.1 mM; raw OD600 reference: median of DMSO wells 0.49, cell-free background 0.052
Protocol: (§3)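 TESEC Mtb Alr E. coli (ΔaraC ΔtolC ΔentC Δalr ΔdadX, arabinose-inducible Mtb Alr) or the Alr+ wild-type control strain, grown in defined M9-fructose medium without D-alanine in 96-well plates with Prestwick library compounds at 0.1 mM and 1% DMSO. Low Alr induction is 0.1 µM arabinose and high induction is 10 mM arabinose.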

E. coli TESEC Mtb Alr [4] = details: compound 0.1 mM; remark: listed apart in the source
Protocol: as §3

[5] = arabinose 1000 nM, raw OD600 reference: median of DMSO wells 0.294, cell-free background 0.041
[6] = arabinose 10000 nM, raw OD600 reference: median of DMSO wells 0.264, cell-free background 0.041
[7] = arabinose 100000 nM, raw OD600 reference: median of DMSO wells 0.201, cell-free background 0.041
[8] = arabinose 1000000 nM, raw OD600 reference: median of DMSO wells 0.193, cell-free background 0.041
[9] = arabinose 10000000 nM, raw OD600 reference: median of DMSO wells 0.146, cell-free background 0.041
[10] = arabinose induction (level): High, raw OD600 reference: median of DMSO wells 0.331, cell-free background 0.041
[11] = arabinose induction (level): Low, raw OD600 reference: median of DMSO wells 0.417, cell-free background 0.041
[12] = arabinose induction (level): High, raw OD600 reference: median of DMSO wells […], cell-free background 0.041
[13] = arabinose induction (level): Low, raw OD600 reference: median of DMSO wells 0.227, cell-free background 0.041
[14] = arabinose 100 nM, raw OD600 reference: median of DMSO wells 0.413, cell-free background 0.052
[15] = arabinose 10000000 nM, raw OD600 reference: median of DMSO wells […], cell-free background 0.052

| Structure (SMILES) | growth [1] | growth (E. coli TESEC Mtb Alr [2]; [5]) | growth (E. coli TESEC Mtb Alr [2]; [6]) | growth (E. coli TESEC Mtb Alr [2]; [7]) | growth (E. coli TESEC Mtb Alr [2]; [8]) | growth (E. coli TESEC Mtb Alr [2]; [9]) | growth (E. coli TESEC Mtb Asd; [10]) | growth (E. coli TESEC Mtb Asd; [11]) | growth (E. coli TESEC Mtb DapB; [12]) | growth (E. coli TESEC Mtb DapB; [13]) | growth [3] | growth (E. coli TESEC Mtb Alr [4]; [14]) | growth (E. coli TESEC Mtb Alr [4]; [15]) |
| --- | --- | --- | --- | --- | --- | --- | --- | --- | --- | --- | --- | --- | --- |
| Cc1cc(C)nc(NS(=O)(=O)c2ccc(N)cc2)n1 [Sulfamethazine sodium salt] | 0.242 ± 0.0082 | 0.293 ± 0.015 | 0.252 ± 0.013 | 0.215 ± 0.016 | 0.165 ± 0.0038 | 0.142 ± 0.0032 | 0.408 ± 0.021 | 0.449 ± 0.042 | 0.191 ± 0.0082 | 0.269 ± 0.022 | 0.482 ± 0.088 | 0.413 ± 0.012 | 0.335 ± 0.0075 |
| CO[C@@]1(NC(=O)C(C(=O)O)c2ccc(O)cc2)C(=O)N2C(C(=O)O)=C(CSc3nnnn3C)CO[C@@H]21 (stereo partly drawn) [Moxalactam disodium salt] | 0.03947 ± 0.00038 | 0.0445 ± 0.0063 | 0.0401 ± 0.00064 | 0.039 ± 0.0013 | 0.03987 ± 0.00015 | 0.0393 ± 0.00046 | 0.0546 ± 0.0041 | 0.0559 ± 0.007 | 0.0504 ± 0.0038 | 0.0472 ± 0.001 | 0.04587 ± 5.8e-05 | 0.0472 ± 0.00072 | 0.056 ± 0.0067 |
| CCN(CC)C(=O)Nc1ccc(OCC(O)CNC(C)(C)C)c(C(C)=O)c1 (stereo not drawn) [Celiprolol HCl] | 0.215 ± 0.0023 | 0.292 ± 0.0042 | 0.247 ± 0.0042 | 0.221 ± 0.028 | 0.171 ± 0.0053 | 0.135 ± 0.0071 | 0.245 ± 0.048 | 0.341 ± 0.089 | 0.192 ± 0.009 | 0.264 ± 0.058 | 0.455 ± 0.027 | 0.421 ± 0.0097 | 0.356 ± 0.014 |
| Oc1ccc(C2CNCCc3c2cc(O)c(O)c3Cl)cc1 (stereo not drawn) [Fenoldopam] | 0.0924 ± 0.0031 | 0.0795 ± 0.0009 | 0.0538 ± 0.0026 | 0.0873 ± 0.0018 | 0.0562 ± 0.0034 | 0.086 ± 0.0096 | 0.113 ± 0.0085 | 0.126 ± 0.017 | 0.149 ± 0.035 | 0.135 ± 0.029 | 0.355 ± 0.023 | 0.104 ± 0.048 | 0.0738 ± 0.006 |
| CN1CCC(OC(c2ccccc2)c2ccccc2)CC1 [Diphenylpyraline hydrochloride] | 0.221 ± 0.013 | 0.294 ± 0.021 | 0.256 ± 0.0056 | 0.162 ± 0.0083 | 0.141 ± 0.0025 | 0.1486 ± 0.0014 | 0.237 ± 0.035 | 0.461 ± 0.077 | 0.211 ± 0.013 | 0.246 ± 0.0048 | 0.47 ± 0.021 | 0.4078 ± 0.0034 | 0.303 ± 0.015 |
| Cc1cc(C(C)(C)C)cc(C)c1CC1=NCCN1 [Xylometazoline hydrochloride] | 0.226 ± 0.0033 | 0.285 ± 0.0055 | 0.261 ± 0.01 | 0.221 ± 0.011 | 0.164 ± 0.0057 | 0.161 ± 0.0028 | 0.272 ± 0.041 | 0.393 ± 0.066 | 0.173 ± 0.011 | 0.252 ± 0.059 | 0.4501 ± 0.0037 | 0.413 ± 0.015 | 0.331 ± 0.011 |
| NC[C@@H]1O[C@H](O[C@H]2[C@@H](O)[C@H](O[C@@H]3[C@@H](O)[C@H](N)C[C@H](N)[C@H]3O[C@H]3O[C@H](CN)[C@@H](O)[C@H](O)[C@H]3N)O[C@@H]2CO)[C@H](N)[C@@H](O)[C@@H]1O [Neomycin sulfate] | 0.249 ± 0.0054 | 0.305 ± 0.009 | 0.287 ± 0.0035 | 0.219 ± 0.015 | 0.19 ± 0.005 | 0.163 ± 0.0028 | 0.271 ± 0.043 | 0.389 ± 0.021 | 0.187 ± 0.018 | 0.245 ± 0.041 | 0.453 ± 0.037 | 0.4232 ± 0.0036 | 0.343 ± 0.013 |
| Cc1cccn2c(=O)c(-c3nnn[nH]3)cnc12 [Pemirolast potassium] | 0.218 ± 0.011 | 0.268 ± 0.011 | 0.2352 ± 0.0021 | 0.151 ± 0.0021 | 0.148 ± 0.0043 | 0.125 ± 0.0032 | 0.284 ± 0.1 | 0.371 ± 0.089 | 0.212 ± 0.028 | 0.223 ± 0.014 | 0.49 ± 0.067 | 0.421 ± 0.012 | 0.311 ± 0.014 |
| Clc1ccc(C(Cn2ccnc2)OCc2ccsc2Cl)c(Cl)c1 (stereo not drawn) [Tioconazole] | 0.04147 ± 0.00032 | 0.0412 ± 0.0011 | 0.0461 ± 0.00071 | 0.04173 ± 0.00029 | 0.0443 ± 0.00052 | 0.04223 ± 0.00035 | 0.0476 ± 0.0011 | 0.0482 ± 0.0016 | 0.0486 ± 0.00086 | 0.0575 ± 0.017 | 0.0501 ± 0.00075 | 0.0561 ± 0.0097 | 0.051 ± 0.00017 |
| O=C(O)Cc1ccc(-c2ccccc2)cc1 [Felbinac] | 0.235 ± 0.0055 | 0.277 ± 0.023 | 0.245 ± 0.0027 | 0.163 ± 0.0054 | 0.173 ± 0.0071 | 0.1221 ± 0.00095 | 0.273 ± 0.054 | 0.434 ± 0.02 | 0.194 ± 0.014 | 0.206 ± 0.022 | 0.575 ± 0.04 | 0.396 ± 0.014 | 0.305 ± 0.0053 |
| CN(C)CCC(c1ccc(Cl)cc1)c1ccccn1 (stereo not drawn) [Chlorpheniramine maleate] | 0.22 ± 0.0024 | 0.264 ± 0.022 | 0.259 ± 0.0028 | 0.18 ± 0.018 | 0.162 ± 0.0019 | 0.135 ± 0.0055 | 0.291 ± 0.091 | 0.399 ± 0.061 | 0.187 ± 0.012 | 0.23 ± 0.0095 | 0.466 ± 0.037 | 0.4277 ± 0.0018 | 0.325 ± 0.01 |
| CC(N)C12CC3CC(CC(C3)C1)C2 (stereo not drawn) [Rimantadine Hydrochloride] | 0.228 ± 0.0089 | 0.293 ± 0.0047 | 0.2629 ± 0.0005 | 0.207 ± 0.025 | 0.18 ± 0.0024 | 0.151 ± 0.006 | 0.209 ± 0.019 | 0.497 ± 0.07 | 0.195 ± 0.021 | 0.232 ± 0.025 | 0.583 ± 0.077 | 0.407 ± 0.009 | 0.345 ± 0.011 |
| N=c1nc(N2CCCCC2)cc(N)n1O [Minoxidil] | 0.244 ± 0.0093 | 0.28 ± 0.0067 | 0.247 ± 0.014 | 0.225 ± 0.0082 | 0.166 ± 0.0034 | 0.148 ± 0.0099 | 0.371 ± 0.048 | 0.384 ± 0.054 | 0.18 ± 0.0054 | 0.209 ± 0.019 | 0.45 ± 0.038 | 0.406 ± 0.0072 | 0.379 ± 0.034 |
| CN/C(=N\CCSCc1nc[nH]c1C)NC#N [Cimetidine] | 0.249 ± 0.0059 | 0.295 ± 0.023 | 0.252 ± 0.0057 | 0.216 ± 0.028 | 0.179 ± 0.00087 | 0.142 ± 0.0033 | 0.376 ± 0.1 | 0.376 ± 0.045 | 0.181 ± 0.012 | 0.206 ± 0.025 | 0.545 ± 0.0056 | 0.409 ± 0.0072 | 0.337 ± 0.019 |
| CC1(O)CCOC(=O)C1 (stereo not drawn) [Mevalonic-D, L acid lactone] | 0.244 ± 0.0056 | 0.304 ± 0.017 | 0.271 ± 0.0041 | 0.186 ± 0.019 | 0.203 ± 0.0065 | 0.141 ± 0.0074 | 0.269 ± 0.027 | 0.402 ± 0.022 | 0.183 ± 0.011 | 0.206 ± 0.024 | 0.506 ± 0.11 | 0.394 ± 0.03 | 0.349 ± 0.015 |
| CN1[C@@H]2CC[C@H]1C[C@@H](OC(c1ccccc1)c1ccccc1)C2 [Benztropine mesylate] | 0.1702 ± 0.0017 | 0.219 ± 0.0061 | 0.289 ± 0.037 | 0.165 ± 0.0036 | 0.133 ± 0.0073 | 0.166 ± 0.0023 | 0.137 ± 0.018 | 0.253 ± 0.076 | 0.166 ± 0.0063 | 0.201 ± 0.011 | 0.487 ± 0.029 | 0.4104 ± 0.0035 | 0.288 ± 0.0043 |

Source: the supplement of paper PMC9262897, “Low-cost anti-mycobacterial drug discovery using engineered E. coli” (Nature Communications, 2022)
